# Measured values taken from PubChem BioAssay (EPA / NIEHS).
# Records with an inconclusive call do not appear. The source made the active and inactive calls. The calls were made as follows: active = hit-call score of the fitted dose curve at least 0.9, where 1 is the maximum; inconclusive = response in the unintended direction; inactive = score below 0.9.
# Biological target: Cellular tumor antigen p53 (Homo sapiens) (UniProt P04637)
# Experiment: TOX21_p53_BLA_p3_ratio: Tox21 HCT-116 p53 Agonism Beta-lactamase Assay, Ratio, Phase 3 (AID 2283596)
# Method in brief: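 HCT116 p53-bla cells (4000/well) given compound in DMSO (217-fold dilution) after 5 h, incubated 16 h at 37C. CCF4-AM substrate 2 h at room temperature; 460/530 nm emission ratio, gain fitted against DMSO.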
# Cellular tumor antigen p53 (Homo sapiens), sequence (P04637 whole entry, looked up): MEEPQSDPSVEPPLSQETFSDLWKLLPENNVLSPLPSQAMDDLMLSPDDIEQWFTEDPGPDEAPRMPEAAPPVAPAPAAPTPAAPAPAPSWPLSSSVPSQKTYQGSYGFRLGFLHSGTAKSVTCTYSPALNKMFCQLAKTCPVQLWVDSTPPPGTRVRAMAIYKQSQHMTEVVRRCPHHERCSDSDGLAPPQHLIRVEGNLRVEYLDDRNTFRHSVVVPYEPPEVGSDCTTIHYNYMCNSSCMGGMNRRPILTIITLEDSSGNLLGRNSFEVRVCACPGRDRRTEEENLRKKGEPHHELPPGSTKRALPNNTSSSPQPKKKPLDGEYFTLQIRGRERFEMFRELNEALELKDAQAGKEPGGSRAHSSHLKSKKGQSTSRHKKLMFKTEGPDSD
row,SMILES,outcome
1,Cc1c(NC(=O)c2cccnc2)c(=O)n(-c2ccccc2)n1C,inactive
2,CCCOC(=O)C(C)O (stereo not given),inactive
3,CC[N+](CC)(CC)CCC(O)(c1ccccc1)C1CCCCC1 (stereo not given),inactive
4,COS(=O)(=O)C(F)(F)F,inactive
5,Cc1ccccc1N1CCN(CCc2nnc3n2CCCC3)CC1,inactive
6,C[C@@H]1C[C@H]2[C@@H]3CCC4=CC(=O)C=C[C@]4(C)[C@@]3(F)[C@@H](O)C[C@]2(C)[C@@]1(O)C(=O)COC(=O)c1cccc(S(=O)(=O)O)c1,inactive
7,CC(CCc1ccccc1)NCC(O)c1ccc(O)c(C(N)=O)c1 (stereo not given),inactive
8,C[C@@H]1O[C@@H](OC[C@H]2O[C@@H](Oc3c(-c4ccc(OCCO)c(OCCO)c4)oc4cc(OCCO)cc(O)c4c3=O)[C@H](O)[C@@H](O)[C@@H]2O)[C@H](O)[C@H](O)[C@H]1O,inactive
9,C[C@@H](O)[C@H]1C(=O)N2C(C(=O)O)=C(S[C@@H]3CN[C@H](C(=O)N(C)C)C3)[C@H](C)[C@H]12,inactive
10,Oc1ccc(C2(c3ccc(O)cc3)CC3CC2C2CCCC32)cc1 (stereo not given),inactive
11,CNC(=O)OCc1cccc(COC(=O)NC)n1,inactive
12,CC1CCc2c(N3CCC(O)CC3)c(F)cc3c(=O)c(C(=O)O)cn1c23 (stereo not given),inactive
13,C=CCOc1ccc(CC(=O)O)cc1Cl,inactive
14,Cc1cn[nH]c1,inactive
15,NCC[C@H](O)C(=O)N[C@@H]1C[C@H](N)[C@@H](O[C@H]2O[C@H](CN)CC[C@H]2N)[C@H](O)[C@H]1O[C@H]1O[C@H](CO)[C@@H](O)[C@H](N)[C@H]1O,inactive
